The text below walks through data of PubChem BioAssay (NCATS).

A short description of assay [1]: qHTS for Inhibitors of the Aldehyde Dehydrogenase Family (ALDH1A2, ALDH1A3, ALDH2, ALDH3A1) (AID 2061307). Further: nearly all actives have a fitted effect of over 50% in size. On Potency: test system not described further here. On activity change, negative = inhibition: on the % scale 0 is the no-effect control and ±100 the full control effect. On the technique in general: qHTS replaces the single test concentration by a dilution series.
The target of assay [2] is Aldehyde dehydrogenase, mitochondrial (Homo sapiens) (UniProt P05091). In words: qHTS for Inhibitors of the Aldehyde Dehydrogenase Family (ALDH2) Primary screen (AID 2061308). Further: nearly all actives have a fitted effect of over 55% in size.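 On activity change, negative = inhibition: plate controls were vehicle for no effect and reference inhibitor for full effect.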
The target in assay [3] is Retinaldehyde dehydrogenase 3 (Homo sapiens) (UniProt P47895). In words: qHTS for Inhibitors of the Aldehyde Dehydrogenase Family (ALDH1A3) Confirmatory screens (AID 2061311). Further: nearly all actives have a fitted effect of over 60% in size. On activity change, negative = inhibition: on the % scale 0 is the no-effect control and ±100 the full control effect.
In assay [4] the target is Retinal dehydrogenase 2 (Homo sapiens) (UniProt O94788). The assay can be described thus: qHTS for Inhibitors of the Aldehyde Dehydrogenase Family (ALDH1A2) Confirmation screens (AID 2061314). Further: nearly all actives have a fitted effect of over 65% in size.
Assay [5] deals with Retinaldehyde dehydrogenase 3 (Homo sapiens) (UniProt P47895). The assay can be described thus: qHTS for Inhibitors of the Aldehyde Dehydrogenase Family (ALDH1A3) Primary screen (AID 2061315).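 On activity change, negative = inhibition: plate controls were DMSO vehicle for no effect and reference inhibitor for full effect.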
Assay [6] deals with Aldehyde dehydrogenase 1A1 (Homo sapiens) (UniProt P00352). The assay can be described thus: qHTS for Inhibitors of the Aldehyde Dehydrogenase Family (ALDH1A1) Confirmatory screens (AID 2061316). Further: nearly all actives have a fitted effect of over 65% in size.

Where “and” joins values, the source holds several entries; their conditions need not be identical. Identical values can stand only once. Records with an inconclusive call do not appear. A number with no mark means an inactive call. Calls of active or inactive are those of the source. The call rests on the fitted dose curve; in most records, active means well fitted curve in the direction sought with a large enough effect; inconclusive means small, poorly fitted or top-dose-only effect, or another doubt; inactive means no such curve, though single readings can be large; an effect the other way counts as inactive or inconclusive.
Potency means the concentration at half of the fitted maximal effect.

Consider `COc1ccc2nc(-c3ccc(F)cc3)sc2c1`, for which the Potency in assay [1] was 5.38 µM (active). Besides, the Potency result in assay [2] is “inactive”.

Turning to `CC(=O)Nc1sc2c(c1-c1nc3ccccc3o1)CCN(C(C)C)C2`, the Potency in assay [1] was 7.08 µM (active); in assay [3] it was 12.6 µM (active). Besides, in assay [2], the Potency result was “inactive”.

As for `Cc1ccc(S(=O)(=O)Nc2cc(F)ccc2C(=O)Nc2nc(-c3ccccc3)cs2)cc1`, the Potency in assay [1] is 0.224 µM (active); in assay [4] it was 5.04 µM (active). The Potency result in assay [2], in assay [3] and in assay [5] was “inactive” in each case.

Consider `Cc1ccc2nc3sc(C(=O)NCCCN(C)C)cc3cc2c1`, for which the values for the Potency in assay [1] and in assay [3] were 12.1 µM (active) and 21.5 µM (active), respectively. Also, the Potency result in assay [2] was “inactive”.

With `NCC(CNc1nc(Nc2cccc(NC(=O)N3CCCC3)c2)ncc1I)C(=O)c1cccs1` (centres undefined), the Potency entry in assay [1] is “inactive”. Besides, the Potency in assay [2] was 20 µM (active).

Turning to `Cc1ccc(CNc2ccc(N3CCCCC3)cc2)cc1`, the Potency in assay [1] is 11.3 µM (active); in assay [3], 20.1 µM (active); in assay [4], 28.3 µM (active). In assay [2], the Potency result is “inactive”.

As to `Oc1ccccc1C1Nc2cccc3cccc(c23)N1`, the Potency result in assay [1] and in assay [2] was “inactive” throughout. Also, the Potency in assay [3] was 12.7 µM (active).

As for `Cc1ccccc1Nc1nc(C#N)nc(NC2CCCC2)n1`, the Potency was 10.1 µM (active) in assay [1] and 12.7 µM (active) in assay [4]. The Potency result in assay [2] and in assay [5] was “inactive” throughout. In addition, the activity change, negative = inhibition in assay [3] was -21.8% [at 0.0073 µM].

On to `O=C(Nc1ccccc1C(=O)Nc1cccc(C(F)(F)F)c1)c1cccc([N+](=O)[O-])c1`, for which the Potency in assay [1] is 3.55 µM (active).

As to `O=C(Nc1ccccn1)c1cccs1`, the Potency entry in assay [1] was “inactive”.

With `Cc1[nH]cnc1C[C@H]1CCc2c(C)c3ccccc3n2C1=O`, the results for the Potency in assay [1], in assay [3] and in assay [4] were 8.96 µM (active), 3.18 µM (active) and 11.3 µM (active), respectively. Further, the Potency entry in assay [2] and in assay [5] was “inactive” in each case.

In the case of `COc1cccc2cc(C(=O)Nc3ccc(F)c(F)c3)c(=O)oc12`, the Potency entry in assay [1] is “inactive”.

For `O=C(O)c1ccc(-c2noc(-c3cccc(F)c3)n2)cc1`, in assay [1], the Potency was 1.52 µM (active). The Potency entry in assay [2] is “inactive”.

As for `O=C(NCc1ccccc1)C1CCN(c2nc(-c3ccc(Br)cc3)cs2)CC1`, the Potency in assay [1] was 7.08 µM (active). Moreover, the Potency entry in assay [2], in assay [3], in assay [4] and in assay [5] was “inactive” throughout.

`Cc1ccc(CNc2ccc(N3CCN(C)CC3=O)cc2)cc1`: the Potency result in assay [1] and in assay [2] was “inactive” each time.

For `C=C1CN(Cc2ccc(C(=O)Nc3ccccc3N)cc2)C(=O)c2ccccc21`, the Potency in assay [1] was 15.8 µM (active). Also, the Potency entry in assay [2], in assay [3], in assay [4] and in assay [5] was “inactive” in each case.

As for `C[S+](=O)([O-])c1ccc(-c2nnc3ccc(C(=O)NCc4cccs4)cn23)cc1`, in assay [1], the Potency result is “inactive”.

As for `c1cc2c(cc1CNc1ccc(N3CCCCC3)cc1)OCO2`, the Potency in assay [1] and in assay [3] was 12.7 µM (active) throughout. Moreover, in assay [2], the Potency entry was “inactive”.

As for `N#Cc1cccc(C#N)c1-c1nc2c3ccccc3c3cc(Cl)ccc3c2[nH]1`, the Potency result in assay [1], in assay [2] and in assay [4] was “inactive” each time. The Potency in assay [3] is 5.65 µM (active); in assay [5] it was 25.1 µM (active).

For `O=C(O)c1ccc(-c2noc(-c3ccccc3F)n2)cc1`, the Potency was 3.98 µM (active) and 1.2 µM (active) in assay [1]; 0.565 µM (active) in assay [3]. The Potency entry in assay [2] and in assay [4] was “inactive” throughout.

`CC(C)(C)OC(=O)NC1CCN(c2nc(Br)cs2)CC1`: the Potency entry in assay [1] is “inactive”.

Take `Oc1ccc(COc2cccc3ccccc23)c2cccnc12`: the Potency result in assay [1] and in assay [2] was “inactive” throughout. The Potency in assay [3] is 10.1 µM (active).

`c1cc2c(cc1CNc1ccc(N3CCOCC3)cc1)OCO2`: the Potency in assay [1] is 11.3 µM (active); in assay [3] it was 6.34 µM (active). The Potency result in assay [2] was “inactive”.

With `CC1(C)CC[C@]2(C(=O)O)CC[C@]3(C)C(=CCC4[C@@]5(C)C[C@@H](O)[C@H](O)[C@@](C)(CO)C5CC[C@]43C)[C@@H]2[C@@H]1O` (some centres undefined), the Potency result in assay [1] and in assay [2] was “inactive” each time. For the same molecule, the Potency in assay [3] is 11 µM (active).

Turning to `CCOC(=O)C1CCN(c2ncc(-c3ccc4c(c3)OCCCO4)s2)CC1`, the Potency in assay [1] is 5.65 µM (active); in assay [3], 10.1 µM (active); in assay [4] it was 4 µM (active). Further, in assay [2], the Potency entry is “inactive”.

As to `CCOC(=O)OC(C)OC(=O)c1csc(-n2[nH]c(-c3ccc(F)c(F)c3)cc2=O)n1` (centres undefined), in assay [1], the Potency result was “inactive”.

Regarding `O=C(c1ccco1)N1CCN(c2nc(-c3ccc(Br)cc3)cs2)CC1`, the Potency in assay [1] is 3.98 µM (active); in assay [3], 15.8 µM (active). The Potency entry in assay [2], in assay [4] and in assay [5] was “inactive” each time.

Take `CN(C)c1cccc(-c2cnc(N3CCC(C(N)=O)CC3)s2)c1`: the Potency in assay [1] is 8.96 µM (active); in assay [3], 15.9 µM (active); in assay [6] it was 10.1 µM (active). Besides, the Potency result in assay [2] and in assay [4] was “inactive” in each case.

For `COc1cccc(C2=Nn3c(nnc3-c3ccccc3C)SC2)c1`, the Potency in assay [1] is 2.51 µM (active); in assay [3], 22.4 µM (active); in assay [4], 17.8 µM (active); in assay [6], 10.1 µM (active). The Potency entry in assay [2] and in assay [5] was “inactive” in each case.

As to `CC(=O)Nc1ccc(-c2c(NC(C)=O)sc3c2CCNC3)cn1`, the Potency entry in assay [1], in assay [2], in assay [3] and in assay [5] was “inactive” each time. For the same molecule, the results for the Potency in assay [4] and in assay [6] were 11.3 µM (active) and 17.9 µM (active), respectively.

As to `CC(=O)N1CCN(c2ccc(NCc3cccs3)cc2)CC1`, the Potency in assay [1] was 3.18 µM (active); in assay [3], 7.98 µM (active); in assay [4] it was 5.65 µM (active); in assay [6], 10.1 µM (active). The Potency entry in assay [2] was “inactive”.
